Results: PubChem BioAssay AID720551 (National Center for Advancing Translational Sciences (NCATS), 2013)
The whole screen tested about 340,000 compounds, of which about 1,300 (0.38%) were called active. This is one part of a sample in which actives are shown more often than they occur. Values without a mark were called inactive.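 How the source made its calls: active means maximum activity change below -70%; inconclusive means maximum activity change between -70% and -50%; inactive means maximum activity change above -50%.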

target: Voltage-gated inwardly rectifying potassium channel KCNH2 (Homo sapiens) (UniProt Q12809); experiment: qHTS for Inhibitors of KCHN2 3.1: Wildtype qHTS; details: U2OS, BacMam KCNH2, thallium flux FluxOr; at 1.84 µM; active compounds read low
Sequence (Q12809 whole entry, looked up): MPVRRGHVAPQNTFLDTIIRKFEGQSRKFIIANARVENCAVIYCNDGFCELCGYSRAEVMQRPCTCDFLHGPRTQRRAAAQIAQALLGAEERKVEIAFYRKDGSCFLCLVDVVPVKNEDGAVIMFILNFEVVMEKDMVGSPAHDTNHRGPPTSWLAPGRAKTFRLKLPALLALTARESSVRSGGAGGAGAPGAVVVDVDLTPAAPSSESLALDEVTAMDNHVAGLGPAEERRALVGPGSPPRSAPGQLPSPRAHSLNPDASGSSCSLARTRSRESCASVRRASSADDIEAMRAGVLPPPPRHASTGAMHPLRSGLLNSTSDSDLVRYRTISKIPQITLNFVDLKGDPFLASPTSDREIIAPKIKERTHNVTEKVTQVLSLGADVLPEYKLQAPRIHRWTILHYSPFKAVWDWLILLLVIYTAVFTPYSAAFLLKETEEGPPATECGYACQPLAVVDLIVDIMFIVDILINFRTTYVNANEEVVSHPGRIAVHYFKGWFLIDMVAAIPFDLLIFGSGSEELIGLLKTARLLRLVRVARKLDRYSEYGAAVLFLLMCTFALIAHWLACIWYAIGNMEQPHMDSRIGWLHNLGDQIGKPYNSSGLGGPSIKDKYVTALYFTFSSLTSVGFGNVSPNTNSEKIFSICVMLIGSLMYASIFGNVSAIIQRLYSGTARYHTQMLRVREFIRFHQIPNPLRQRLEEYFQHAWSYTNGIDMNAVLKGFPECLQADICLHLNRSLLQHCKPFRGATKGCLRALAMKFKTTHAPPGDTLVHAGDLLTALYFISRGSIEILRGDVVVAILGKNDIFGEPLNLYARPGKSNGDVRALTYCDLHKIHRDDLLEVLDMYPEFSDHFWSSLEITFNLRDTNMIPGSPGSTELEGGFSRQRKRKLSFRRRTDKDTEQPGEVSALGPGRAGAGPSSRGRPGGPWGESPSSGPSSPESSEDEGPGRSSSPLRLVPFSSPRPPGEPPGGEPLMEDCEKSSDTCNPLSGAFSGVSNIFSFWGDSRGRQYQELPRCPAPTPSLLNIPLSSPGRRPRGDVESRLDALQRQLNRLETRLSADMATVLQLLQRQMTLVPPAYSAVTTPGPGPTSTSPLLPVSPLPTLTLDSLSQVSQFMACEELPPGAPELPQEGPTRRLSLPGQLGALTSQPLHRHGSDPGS
Outline: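 U2OS cells transduced with wild-type KCNH2 virus are loaded with FluxOr dye for 45 min, and thallium flux is measured in kinetic reads before and after stimulation buffer. Rate constants are normalized to DMSO controls.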
On the % scale 0 is the no-effect control and ±100 the full control effect.

Row | SMILES | activity change
1 | Cc1ccc(C(C)C)cc1OCC(=O)Nc1ccccc1N1CCCC1 | -18.3%
2 | Cc1nc2nc[nH]n2c(=O)c1C/C=C/c1ccccc1 | 1.17%
3 | O=C(NCc1ccccc1)C1CNCC(C(=O)NCc2ccccc2)C1 (centres undefined) | -19%
4 | Cc1ccc(S(=O)(=O)N(C)C)cc1NC(=O)/C=C/c1cccs1 | -0.908%
5 | O=C(CSc1nnc(-c2cnccn2)n1Cc1ccco1)c1ccc(Cl)c(Cl)c1 | -187% (active)
6 | C/C(COc1ccccc1)=N\NC(=O)c1nnn(-c2nonc2N)c1-c1ccc(C)cc1 | 4.6%
7 | CCCOc1cccc(C(=O)Nc2nnn(CCC)n2)c1 | -113% (active)
8 | CCC(c1nnnn1Cc1ccco1)N(CCc1ccccc1)Cc1cc2cccc(C)c2[nH]c1=O (centres undefined) | -261% (active)
9 | c1ccc(Cn2nnc3c(NCC4CC4)ncnc32)cc1 | -10.7%
10 | Cc1ccc(S(=O)(=O)NCCN2CCOCC2)cc1C | -76.1% (active)
11 | Cc1cc(NC(=O)c2ccco2)c(=O)n(Cc2c(F)cccc2Cl)c1 | -11.4%
12 | C=CCNC(=O)c1sc(SC)cc1-c1ccc(Cl)cc1 | -187% (active)
13 | Cc1ccc(C(=O)N/C(=C/c2ccc(-c3cccc([N+](=O)[O-])c3)o2)C(=O)NCCCN(C)C)cc1 | -0.553%
14 | Cc1ccccc1Nc1nc(N)nc(CN2CCN(c3ccccn3)CC2)n1 | 15.1%
15 | O=Nc1c(O)cc(O)c2ccccc12 | -0.133%
16 | CCCNC(=O)c1ccc(N2CCC3(CC2)CC(c2ccc(Cl)cc2)=NO3)c([N+](=O)[O-])c1 | -85.9% (active)
17 | COc1ccc([C@H]2N[C@]3(CCCN(CC4CCCCC4)C3=O)[C@H]3C(=O)N(C)C(=O)[C@@H]23)cc1 | 14.1%
18 | COc1ccc(C(=O)NCCn2nc(C)cc2C)cc1OC1CCN(C(C)=O)CC1 | 3.09%
19 | CCN1CCCC1Cn1cnc2c([nH]c3cc(OC)ccc32)c1=O (centres undefined) | 0.665%
20 | CCCCN1C(N)=NC[C@@H]1Cc1ccccc1 | -3.39%
21 | C[C@H]1CN([C@@H](C)CO)S(=O)(=O)c2ccc(Br)cc2O[C@H]1CN(C)C(=O)c1cnccn1 | 2.27%
22 | Cc1ccc(OCCC(=O)Nc2ccc(S(=O)(=O)Nc3nccs3)cc2)cc1 | 4.09%

Row | SMILES | activity change
23 | CN(CC(=O)Nc1ccc(F)cc1)C(=O)c1ccc(-c2ccc(Cl)cc2)o1 | -18.6%
24 | COc1ccc(NC(=O)C[C@H]2C(=O)N(CCc3ccccc3)C[C@@H]2C)cc1 | -25.6%
25 | COc1ccc(NC(=O)N2CCCC2C(=O)NCc2ccccc2Cl)cc1 (centres undefined) | -3.26%
26 | CCOC(=O)N1CCN(CCC(=O)Nc2ccccc2)CC1 | 9.24%
27 | O=C(CCN1C(=O)c2ccccc2C1=O)Nc1cccc(F)c1 | 5.88%
28 | CC1CN(C(=O)CCC(=O)NCc2cccnc2)c2ccccc2O1 (centres undefined) | -2.13%
29 | O=C1[C@H]2[C@@H](c3ccc(C(F)(F)F)cc3)N[C@]3(CCCN(Cc4ccc(Cl)cc4)C3=O)[C@H]2C(=O)N1Cc1ccccc1 | -9.13%
30 | Cc1cccc2sc(N(CCCN(C)C)C(=O)CCS(=O)(=O)c3ccccc3)nc12 | 3.42%
31 | CCc1ccccc1NC(=O)CN1CCN(C(=O)c2cc(C3CC3)nn2-c2ccccc2)CC1 | 4.86%
32 | O=C(C[C@H]1C[C@@H]2c3cc(NC(=O)C4CCC4)ccc3O[C@@H]2[C@H](CO)O1)NC1CCCCC1 | -22.6%
33 | Cc1ccc(S(=O)(=O)N(C)C)cc1NC(=O)COC(=O)/C=C/c1cccs1 | -3.39%
34 | CC1(C)CN(CCc2ccccc2)C(=O)[C@H]1CC(=O)Nc1ccc(Br)cc1 | -7.47%
35 | Cc1ccc(NC(=O)CSc2nnc(-c3cnccn3)n2Cc2ccco2)cc1C | 8.19%
36 | CC(C)NC(=O)Nc1ccc2c(c1)C(=O)N([C@H](C)CO)C[C@H](C)[C@@H](CN(C)Cc1ccc(C(F)(F)F)cc1)OCCCC[C@@H](C)O2 | -10.8%
37 | O=C(O)c1c(NC(=O)N2CCCC2)sc2c1CCCC2 | 0.0561%
38 | CSc1ncc(C(=O)Nc2ccc(C)cc2C)c(C)n1 | -213% (active)
39 | O=C(COc1ccc(Cl)cc1Cl)N/N=C/c1ccccn1 | -7.76%
40 | Cc1nn(-c2ncccn2)c2c1C(=O)CC(C)(C)C2Br (centres undefined) | -151% (active)
41 | Cn1c(CCN2CCN(c3ccccn3)CC2)nc2cc(NS(=O)(=O)c3ccc(F)cc3)ccc21 | -20.6%
42 | O=C(CCN1CCN(C/C=C/c2ccccc2)CC1)Nc1cccc(F)c1 | -92.1% (active)
43 | CCc1cccc(CC)c1N1C(=O)CC(Sc2ccccc2N)C1=O (centres undefined) | -0.824%
44 | CC(C)c1cc(C(=O)NC2CCCCCC2)c2ccccc2n1 | 1.65%
